Reference: PubChem BioAssay
Calls of active or inactive are those of the source.

Key:
[1] = test system: PRMT1 (protein arginine N-methyltransferase 1); assay: small molecules binding arginine methyltransferase PRMT1 – biochemical, small-molecule microarray, 635 nm fluorescence, primary screen (AID 1088); details: higher = more signal;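 further: binding of Prmt1 protein to compounds spotted on small-molecule microarray slides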
[2] = growth effects on S. cerevisiae YJM789 – YJM789 clinical isolate, OD600, 24 h, basal, primary screen (AID 1089); details: higher = more signal, called active from +8 up or from −8 down;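 further: growth of clinical yeast isolate S. cerevisiae YJM 789 seeded 1000 cells per well; test concentration not given here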
[3] = S. pombe growth modifiers, basal conditions – strain 972, OD600, 24 h, no modulator, primary screen (AID 1090);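 further: basal condition with compound alone and no growth modifier present; test concentration not given here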; details: S. pombe 972 growth, higher = more signal, called active from +8 up or from −8 down
[4] = budding yeast growth modifiers under rapamycin – strain BY4716, OD600, 96 h, primary screen (AID 1091); further: test concentration not given here; details: S. cerevisiae BY4716 + rapamycin, higher = more signal, called active from +8 up or from −8 down
[5] = target: Torsin-1A-interacting protein 2 (Homo sapiens) (UniProt Q8NFQ8); assay: small molecules binding lysate-expressed LULL1 – cell lysate, human LULL1 lysate, 635/667 nm fluorescence, primary screen (AID 1092); details: small-molecule microarray, hLULL1 lysate binding, 635 nm fluorescence; higher = more signal;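 further: probe is lysate of COS7 cells overexpressing human LULL1; score merges per-feature 667 nm fluorescence with signal-to-noise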
Chain of Torsin-1A-interacting protein 2 (Homo sapiens) (Q8NFQ8 whole entry, looked up): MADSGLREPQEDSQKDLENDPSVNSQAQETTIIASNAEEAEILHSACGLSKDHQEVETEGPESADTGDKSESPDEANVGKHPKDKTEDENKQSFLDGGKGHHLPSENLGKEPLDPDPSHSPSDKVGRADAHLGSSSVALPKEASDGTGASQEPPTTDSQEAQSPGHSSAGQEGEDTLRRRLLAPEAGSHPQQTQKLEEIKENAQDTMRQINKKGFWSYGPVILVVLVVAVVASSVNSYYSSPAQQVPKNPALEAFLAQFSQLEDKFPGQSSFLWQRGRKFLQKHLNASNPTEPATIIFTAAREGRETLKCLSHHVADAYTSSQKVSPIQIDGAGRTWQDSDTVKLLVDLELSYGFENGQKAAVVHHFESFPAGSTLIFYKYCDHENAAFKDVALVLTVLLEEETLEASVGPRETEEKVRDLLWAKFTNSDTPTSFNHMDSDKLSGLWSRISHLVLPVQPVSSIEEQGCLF

[6] = optical density change of DRC41 E. coli – strain DRC41, OD650, 24 h, E. coli filamentation project, primary screen (AID 1093);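 further: MC1000 strain lacking acrAB efflux and sulA so SOS filamentation is blocked; test concentration not given here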; details: E. coli DRC41 growth, higher = more signal, called active from +8 up or from −8 down
[7] = probe aLefty2 binding to arrayed compounds – biochemical, biotinylated probe, 635/667 nm fluorescence, primary screen (AID 1094); details: small-molecule microarray, higher = more signal;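 further: score merges spot fluorescence near 667 nm with spot signal-to-noise ratio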
[8] = test system: Noggin (protein binding on small-molecule microarray); assay: small molecules binding Noggin protein – biochemical, 635/667 nm fluorescence, primary screen (AID 1095); details: 635 nm fluorescence, higher = more signal;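 further: score merges 667 nm feature fluorescence with signal to noise over triplicate slides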
[9] = target: Neurogenic locus notch homolog protein 3 (Homo sapiens) (UniProt Q9UM47); assay: small molecules binding NOTCH3 protein – biochemical, 635/667 nm fluorescence, primary screen (AID 1096); details: small-molecule microarray, 635 nm fluorescence, higher = more signal
Chain of Neurogenic locus notch homolog protein 3 (Homo sapiens) (Q9UM47 whole entry, looked up): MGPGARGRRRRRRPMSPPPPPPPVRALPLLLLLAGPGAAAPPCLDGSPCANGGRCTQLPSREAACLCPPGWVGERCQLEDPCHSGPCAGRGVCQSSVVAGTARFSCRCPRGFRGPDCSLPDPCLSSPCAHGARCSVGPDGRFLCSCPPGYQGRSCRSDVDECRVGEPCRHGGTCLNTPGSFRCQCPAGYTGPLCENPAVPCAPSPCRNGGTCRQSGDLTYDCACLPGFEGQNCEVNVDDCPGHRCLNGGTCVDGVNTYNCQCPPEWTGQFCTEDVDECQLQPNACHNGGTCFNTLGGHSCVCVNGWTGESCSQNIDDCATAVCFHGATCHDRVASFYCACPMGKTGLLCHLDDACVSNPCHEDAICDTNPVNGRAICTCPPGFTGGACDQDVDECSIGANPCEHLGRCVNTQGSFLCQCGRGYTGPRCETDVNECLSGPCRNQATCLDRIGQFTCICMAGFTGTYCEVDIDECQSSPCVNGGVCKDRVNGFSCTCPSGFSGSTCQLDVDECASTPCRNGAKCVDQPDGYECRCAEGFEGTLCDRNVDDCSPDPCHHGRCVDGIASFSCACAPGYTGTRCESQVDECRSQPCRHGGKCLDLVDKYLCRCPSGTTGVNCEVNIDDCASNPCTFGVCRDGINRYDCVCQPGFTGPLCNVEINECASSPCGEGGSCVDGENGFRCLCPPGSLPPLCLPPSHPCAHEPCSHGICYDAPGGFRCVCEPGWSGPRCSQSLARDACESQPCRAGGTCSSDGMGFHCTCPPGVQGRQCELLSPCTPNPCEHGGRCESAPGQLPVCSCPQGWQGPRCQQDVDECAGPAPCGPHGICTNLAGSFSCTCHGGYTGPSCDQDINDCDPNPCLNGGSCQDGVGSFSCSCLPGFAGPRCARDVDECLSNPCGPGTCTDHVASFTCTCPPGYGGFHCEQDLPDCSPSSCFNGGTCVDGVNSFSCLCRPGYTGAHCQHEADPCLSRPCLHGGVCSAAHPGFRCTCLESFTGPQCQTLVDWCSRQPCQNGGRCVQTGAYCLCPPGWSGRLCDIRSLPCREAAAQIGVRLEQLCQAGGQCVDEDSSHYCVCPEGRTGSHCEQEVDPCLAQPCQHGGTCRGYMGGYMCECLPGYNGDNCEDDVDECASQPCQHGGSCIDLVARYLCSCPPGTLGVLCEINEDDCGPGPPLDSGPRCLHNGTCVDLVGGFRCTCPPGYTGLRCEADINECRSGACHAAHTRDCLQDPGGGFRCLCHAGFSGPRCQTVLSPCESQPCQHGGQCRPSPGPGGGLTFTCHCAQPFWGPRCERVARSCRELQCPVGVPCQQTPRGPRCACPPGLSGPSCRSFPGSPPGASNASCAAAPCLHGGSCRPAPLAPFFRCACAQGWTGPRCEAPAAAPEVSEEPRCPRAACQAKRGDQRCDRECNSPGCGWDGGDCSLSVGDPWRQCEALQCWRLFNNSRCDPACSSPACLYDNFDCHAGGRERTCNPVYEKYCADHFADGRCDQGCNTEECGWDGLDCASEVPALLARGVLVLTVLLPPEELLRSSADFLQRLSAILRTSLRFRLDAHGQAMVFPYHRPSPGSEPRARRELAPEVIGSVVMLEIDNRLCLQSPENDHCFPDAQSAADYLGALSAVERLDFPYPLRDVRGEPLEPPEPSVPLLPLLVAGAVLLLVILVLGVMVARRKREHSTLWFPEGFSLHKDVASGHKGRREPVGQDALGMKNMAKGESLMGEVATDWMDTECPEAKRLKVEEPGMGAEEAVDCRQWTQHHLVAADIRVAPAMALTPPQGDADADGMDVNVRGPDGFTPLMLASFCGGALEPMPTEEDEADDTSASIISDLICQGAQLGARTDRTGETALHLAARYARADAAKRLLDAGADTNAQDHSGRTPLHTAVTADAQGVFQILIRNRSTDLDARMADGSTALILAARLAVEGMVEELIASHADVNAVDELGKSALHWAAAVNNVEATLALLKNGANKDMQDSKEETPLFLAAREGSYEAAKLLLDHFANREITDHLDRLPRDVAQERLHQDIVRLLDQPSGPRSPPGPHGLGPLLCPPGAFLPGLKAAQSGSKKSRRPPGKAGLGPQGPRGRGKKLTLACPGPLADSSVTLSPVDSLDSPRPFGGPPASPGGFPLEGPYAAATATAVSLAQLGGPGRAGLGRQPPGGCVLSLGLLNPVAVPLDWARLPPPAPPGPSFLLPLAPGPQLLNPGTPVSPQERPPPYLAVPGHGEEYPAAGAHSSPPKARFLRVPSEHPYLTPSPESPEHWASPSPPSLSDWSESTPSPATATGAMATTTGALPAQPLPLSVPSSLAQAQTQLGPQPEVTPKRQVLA

[10] = probe aEGFR binding to arrayed compounds – biochemical, biotinylated probe, 635/667 nm fluorescence, primary screen (AID 1097); details: small-molecule microarray, higher = more signal;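 further: probe is a biotinylated anti-EGFR antibody binding compounds printed on slides; score combines fluorescence near 667 nm and signal to noise of each spot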
[11] = test system: Plasmodium falciparum Sir2 (PF13_0152, Sir2A); assay: Plasmodium falciparum Sir2A binding compounds – biochemical, small-molecule microarray, 635 nm fluorescence, primary screen (AID 1098); details: fluorescence 635 nm, higher = more signal;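 further: score merges spot fluorescence intensity with its signal-to-noise ratio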
[12] = probe aDKK1 binding to arrayed compounds – biochemical, biotinylated probe, 635/667 nm fluorescence, primary screen (AID 1099); details: small-molecule microarray, higher = more signal;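 further: score merges 667nm spot fluorescence with signal to noise across triplicate slides; reference of the scale not given here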
[13] = probe aCHRDL2 binding to arrayed compounds – biochemical, biotinylated probe, 635/667 nm fluorescence, primary screen (AID 1100); details: small-molecule microarray, higher = more signal
[14] = change in splice reporter luminescence, either direction, cell-based, HEK293, spliceosome inhibition project, primary screen (AID 1101); details: HEK293 splicing luciferase reporter, 24 h, higher = more signal, called active from +8 up or from −8 down;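 further: HEK293 cells carrying a splicing-competent luciferase reporter gene; test concentration not given here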
[15] = target: Fibroblast growth factor 10 (Homo sapiens) (UniProt O15520); assay: compounds binding fibroblast growth factor 10 – biochemical, small-molecule microarray, 635 nm fluorescence, primary screen (AID 1102); details: FGF10 binding, fluorescence 635 nm, higher = more signal
Chain of Fibroblast growth factor 10 (Homo sapiens) (O15520 whole entry, looked up): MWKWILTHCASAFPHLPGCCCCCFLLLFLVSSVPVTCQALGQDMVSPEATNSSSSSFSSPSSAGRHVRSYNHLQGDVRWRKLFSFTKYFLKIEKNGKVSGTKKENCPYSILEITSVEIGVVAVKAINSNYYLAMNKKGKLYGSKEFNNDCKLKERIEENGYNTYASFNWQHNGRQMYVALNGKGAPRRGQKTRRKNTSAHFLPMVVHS

[16] = test system: glycogen synthase kinase-3 (GSK3A per assay name; protocol says GSK3B); assay: compounds binding glycogen synthase kinase-3 – biochemical, small-molecule microarray, 635 nm fluorescence, GSK3A, primary screen (AID 1103); details: fluorescence 635 nm, higher = more signal; further: the record names both GSK3A and GSK3B
[17] = target: Epidermal growth factor receptor (Homo sapiens) (UniProt P00533); assay: compounds binding epidermal growth factor receptor – biochemical, small-molecule microarray, 635 nm fluorescence, primary screen (AID 1104); details: EGFR binding, higher = more signal;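 further: score merges 667 nm emission intensity with spot signal to noise over triplicate slides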
Chain of Epidermal growth factor receptor (Homo sapiens) (P00533 whole entry, looked up): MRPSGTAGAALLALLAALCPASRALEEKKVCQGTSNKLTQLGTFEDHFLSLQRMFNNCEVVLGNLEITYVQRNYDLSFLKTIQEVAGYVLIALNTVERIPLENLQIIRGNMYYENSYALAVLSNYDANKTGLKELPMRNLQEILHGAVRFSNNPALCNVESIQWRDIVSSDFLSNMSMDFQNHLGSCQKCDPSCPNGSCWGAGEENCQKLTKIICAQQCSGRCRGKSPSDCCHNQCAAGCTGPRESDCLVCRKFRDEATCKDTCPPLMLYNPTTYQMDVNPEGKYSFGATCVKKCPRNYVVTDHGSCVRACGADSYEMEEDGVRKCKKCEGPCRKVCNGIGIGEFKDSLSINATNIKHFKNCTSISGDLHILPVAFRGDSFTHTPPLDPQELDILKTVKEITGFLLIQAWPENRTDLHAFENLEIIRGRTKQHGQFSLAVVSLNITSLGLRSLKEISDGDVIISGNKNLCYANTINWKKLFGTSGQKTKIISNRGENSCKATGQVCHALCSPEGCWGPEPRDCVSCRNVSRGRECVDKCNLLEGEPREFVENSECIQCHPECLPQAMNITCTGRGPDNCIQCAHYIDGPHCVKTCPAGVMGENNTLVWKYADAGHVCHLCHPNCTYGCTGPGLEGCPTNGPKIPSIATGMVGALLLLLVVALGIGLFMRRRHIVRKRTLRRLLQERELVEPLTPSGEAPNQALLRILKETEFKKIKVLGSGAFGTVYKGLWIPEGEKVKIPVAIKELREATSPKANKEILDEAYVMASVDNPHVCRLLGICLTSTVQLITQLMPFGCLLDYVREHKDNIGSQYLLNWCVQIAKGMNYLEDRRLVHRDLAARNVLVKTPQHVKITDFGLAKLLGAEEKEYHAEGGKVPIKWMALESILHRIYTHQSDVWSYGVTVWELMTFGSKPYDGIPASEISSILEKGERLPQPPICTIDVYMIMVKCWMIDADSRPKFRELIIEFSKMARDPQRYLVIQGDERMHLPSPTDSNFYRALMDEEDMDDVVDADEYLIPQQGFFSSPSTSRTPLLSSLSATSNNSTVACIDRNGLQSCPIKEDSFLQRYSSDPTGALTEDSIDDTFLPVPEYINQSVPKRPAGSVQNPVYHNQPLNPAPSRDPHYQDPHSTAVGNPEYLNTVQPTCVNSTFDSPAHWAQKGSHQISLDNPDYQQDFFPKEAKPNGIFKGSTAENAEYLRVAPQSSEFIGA

[18] = target: Follistatin-related protein 3 (Homo sapiens) (UniProt O95633); assay: compounds binding follistatin-related protein 3 – biochemical, small-molecule microarray, 635 nm fluorescence, primary screen (AID 1105); details: FSTL3 binding, higher = more signal;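 further: score merges emission near 667 nm and signal to noise per printed spot across three slides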
Chain of Follistatin-related protein 3 (Homo sapiens) (O95633 whole entry, looked up): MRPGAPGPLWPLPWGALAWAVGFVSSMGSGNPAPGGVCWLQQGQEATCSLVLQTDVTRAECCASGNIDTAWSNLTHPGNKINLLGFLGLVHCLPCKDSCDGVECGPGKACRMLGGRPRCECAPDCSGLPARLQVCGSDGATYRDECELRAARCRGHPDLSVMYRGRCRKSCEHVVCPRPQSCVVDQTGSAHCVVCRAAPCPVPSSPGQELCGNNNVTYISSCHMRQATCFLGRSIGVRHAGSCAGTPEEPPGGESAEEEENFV

[19] = target: Dickkopf-related protein 1 (Homo sapiens) (UniProt O94907); assay: small molecules binding DKK1 protein – biochemical, small-molecule microarray, 635 nm fluorescence scan, primary screen (AID 1106); details: higher = more signal;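 further: score merges emission near 667 nm with signal to noise over three replicate slides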
Chain of Dickkopf-related protein 1 (Homo sapiens) (O94907 whole entry, looked up): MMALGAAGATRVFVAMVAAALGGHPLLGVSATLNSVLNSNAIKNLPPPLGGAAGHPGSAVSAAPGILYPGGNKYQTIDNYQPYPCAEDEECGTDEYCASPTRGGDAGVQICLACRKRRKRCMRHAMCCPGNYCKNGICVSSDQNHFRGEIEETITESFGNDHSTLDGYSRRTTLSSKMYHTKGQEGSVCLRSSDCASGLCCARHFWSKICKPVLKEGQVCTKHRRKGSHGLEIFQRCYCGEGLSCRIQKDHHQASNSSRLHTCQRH

[20] = test system: Inhibin beta A chain (activin A); assay: small molecules binding activin A – biochemical, small-molecule microarray, 635 nm fluorescence scan, primary screen (AID 1107); details: INHBA, higher = more signal;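 further: mouse activin A protein probed at 4.33 µg/mL on printed slides; score merges bound-protein fluorescence near 667 nm with spot signal-to-noise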

SMILES	composite z-score [1]	z-score [2]	z-score [3]	z-score [4]	composite z-score [5]	z-score [6]	composite z-score [7]	composite z-score [8]	composite z-score [9]	composite z-score [10]	composite z-score [11]	composite z-score [12]	composite z-score [13]	z-score [14]	composite z-score [15]	composite z-score [16]	composite z-score [17]	composite z-score [18]	composite z-score [19]	composite z-score [20]
COC(=O)[C@H]1COC(c2ccc(OCCCO)cc2)=N1	-0.152	-0.488 (inactive)	-0.888 (inactive)	-0.606 (inactive)	3.59	0.332 (inactive)	0.267	-0.37	-0.607	-0.0947	1.16	0.378	1.07	-0.19 (inactive)	-0.13	-0.882	-0.2	-0.576	-0.59	1.04
CCc1cc2c(nc1CC)CCN(CCC(C)=NOC[C@@H](O)[C@H]1O[C@@H]3OC(C)(C)O[C@@H]3[C@H]1O)C2	0.85	-1.63 (inactive)	0.24 (inactive)	-0.282 (inactive)	0.767	0.71 (inactive)	-0.175	0.276	0.0003	-0.0343	0.569	-0.54	-0.32	-0.173 (inactive)	0.123	0.175	0.352	0.285	0.453	0.963
CCCCCN1CC=CC23O[C@@H]4C=CCOC(=O)[C@@H]4[C@H]2C(=O)N(C(CO)C(C)C)[C@@H]3C1=O (stereo not given in full)	-0.266	0.403 (inactive)	0.195 (inactive)	0.972 (inactive)	-1.52	0.869 (inactive)	-0.166	-0.433	0.247	-0.234	0.745	-0.183	0.0134	0.253 (inactive)	-0.512	-0.786	-1.07	-0.472	-0.426	0.712
CCN1C(=O)[C@H]2[C@H]3[C@H](O)[C@H](O)CC(=NOCc4ccccc4)[C@H]3CC[C@H]2C1=O	-0.204	-0.896 (inactive)	-0.337 (inactive)	-0.262 (inactive)	0.21	0.632 (inactive)	-0.386	0.863	0.469	-0.0953	0.18	-0.237	-0.278	0.462 (inactive)	0.47	0.0166	0.0741	-0.257	0.132	-0.114
COC(=O)[C@@H]1CC[C@H](C)[C@@H](c2ccc(C)cc2)N1C(=O)c1ccc(C=NOC(C)CN2CCCCc3nc(C)c(C)cc32)cc1 (stereo not given in full)	-0.066	-0.632 (inactive)	-11.8 (active)	0.325 (inactive)	-0.0101	0.829 (inactive)	-0.0332	0.149	-0.145	-0.0929	0.775	-0.136	0.174	-0.423 (inactive)	0.127	-0.626	0.598	0.0406	0.323	1.49
O=C1[C@H]2[C@H]3[C@H](O)[C@H](O)CC(=NO[C@@H]4O[C@H](CO)[C@@H](O)[C@H](O)[C@H]4O)[C@H]3CC[C@H]2C(=O)N1Cc1ccccc1	1.46	-0.509 (inactive)	-0.468 (inactive)	-0.987 (inactive)	0.903	-0.61 (inactive)	-0.0015	1.02	0.669	-0.0565	0.366	-0.223	-0.752	-0.741 (inactive)	0.437	0.656	0.426	0.0042	-0.566	-1.42
CC=CC1=C(CO)[C@H](O)[C@H]2O[C@H]2[C@H]1O	1.23	0.505 (inactive)	0.317 (inactive)	1.12 (inactive)	-0.0789	0.131 (inactive)	-0.24	0.834	0.67	-0.0382	0.412	-0.346	-0.786	-0.383 (inactive)	0.805	1.23	0.393	0.578	1.07	-0.047
CC(CCN1CCCCc2nc(C)c(C)cc21)=NOC(C)CN1CCCCc2nc(C)c(C)cc21 (stereo not given)	1.52	-1.32 (inactive)	-1.49 (inactive)	0.187 (inactive)	2.37	-0.0919 (inactive)	-0.0101	1.04	1.07	0.272	1.62	-0.142	-0.595	0.127 (inactive)	1.07	1.33	1.58	1.42	1.68	0.908
C[C@@H]1C=CCC(=O)OC[C@H](C)C(=O)N2CCC[C@H]2C(=O)OC1	1.54	-0.407 (inactive)	0.334 (inactive)	0.356 (inactive)	0.0414	0.325 (inactive)	-0.0971	1.7	0.677	0.228	1.12	-0.457	-0.769	-0.479 (inactive)	0.825	1.21	1.26	0.829	2.21	-1.04
C=CC[C@@H]1C=C[C@H](ON=C[C@@H](OC)[C@H](C)C=CCC(=O)OC)[C@@H](CO)O1	0.325	0.78 (inactive)	0.173 (inactive)	0.634 (inactive)	0.485	0.23 (inactive)	-0.124	0.471	-0.39	0.0129	-0.433	-0.0759	-0.615	0.653 (inactive)	0.423	0.306	-0.0453	0.343	0.17	0.496
